# The supplement of paper PMC4466140
# Tests used:
# Experiment in all cases: SPOT peptide array binding signal intensity (averaged, normalized) (arbitrary units (background-subtracted, floor 0; scale differs between SH3 domains)); higher = stronger binding of the SH3 domain to the peptide
# [1] = molecular target: AgAbp1
# Procedure, shortened: (§1)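 GST-SH3 fusions from four yeast species, purified on glutathione Sepharose, were incubated at 10 μg/ml overnight at 4°C on membranes of synthetic 15-mer peptides in which cysteines were replaced with serines. Binding signal is the normalized, background-subtracted spot intensity averaged over replicates, in domain-specific arbitrary units.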
# [2] = molecular target: AgBbc1
# Procedure, shortened: as §1
# [3] = molecular target: AgBem1-D1
# Procedure, shortened: as §1
# [4] = molecular target: AgBzz1-D1
# Procedure, shortened: as §1
# [5] = molecular target: AgBzz1-D2
# Procedure, shortened: as §1
# [6] = molecular target: AgCyk3
# Procedure, shortened: as §1
# [7] = molecular target: AgFus1
# Procedure, shortened: as §1
# [8] = molecular target: AgHof1
# Procedure, shortened: as §1
# [9] = molecular target: AgHse1
# Procedure, shortened: as §1
# [10] = molecular target: AgLsb1
# Procedure, shortened: as §1
# [11] = molecular target: AgLsb4
# Procedure, shortened: as §1
# [12] = molecular target: AgMyo5
# Procedure, shortened: as §1
# [13] = molecular target: AgNbp2
# Procedure, shortened: as §1
# [14] = molecular target: AgRvs167
# Procedure, shortened: as §1
# [15] = molecular target: AgSho1
# Procedure, shortened: as §1
# [16] = molecular target: AgSla1-D1-D2
# Procedure, shortened: as §1
# [17] = molecular target: AgSla1-D3
# Procedure, shortened: as §1
# [18] = molecular target: CaAbp1-D1
# Procedure, shortened: as §1
# [19] = molecular target: CaAbp1-D2
# Procedure, shortened: as §1
# [20] = molecular target: CaBbc1
# Procedure, shortened: as §1
# [21] = molecular target: CaBem1-D1
# Procedure, shortened: as §1
# [22] = molecular target: CaBzz1-D1
# Procedure, shortened: as §1
# [23] = molecular target: CaBzz1-D2
# Procedure, shortened: as §1
# [24] = molecular target: CaCyk3
# Procedure, shortened: as §1
# [25] = molecular target: CaFus1
# Procedure, shortened: as §1
# [26] = molecular target: CaHof1
# Procedure, shortened: as §1
# [27] = molecular target: CaHse1
# Procedure, shortened: as §1
# [28] = molecular target: CaLsb1
# Procedure, shortened: as §1
# [29] = molecular target: CaLsb4
# Procedure, shortened: as §1
# [30] = molecular target: CaMyo5
# Procedure, shortened: as §1
# [31] = molecular target: CaNbp2
# Procedure, shortened: as §1
# [32] = molecular target: CaRvs167
# Procedure, shortened: as §1
# [33] = molecular target: CaRvs167-3
# Procedure, shortened: as §1
# [34] = molecular target: CaSho1
# Procedure, shortened: as §1
# [35] = molecular target: CaSla1-D1-D2
# Procedure, shortened: as §1
# [36] = molecular target: CaSla1-D3
# Procedure, shortened: as §1
# [37] = molecular target: ScAbp1
# Procedure, shortened: as §1
# [38] = molecular target: ScBbc1
# Procedure, shortened: as §1
# [39] = molecular target: ScBem1-D1
# Procedure, shortened: as §1
# [40] = molecular target: ScBzz1-D1
# Procedure, shortened: as §1
# [41] = molecular target: ScBzz1-D2
# Procedure, shortened: as §1
# [42] = molecular target: ScCyk3
# Procedure, shortened: as §1
# [43] = molecular target: ScFus1
# Procedure, shortened: as §1
# [44] = molecular target: ScHof1
# Procedure, shortened: as §1
# [45] = molecular target: ScHse1
# Procedure, shortened: as §1
# [46] = molecular target: ScLsb1
# Procedure, shortened: as §1
# [47] = molecular target: ScLsb2
# Procedure, shortened: as §1
# [48] = molecular target: ScLsb3
# Procedure, shortened: as §1
# [49] = molecular target: ScLsb4
# Procedure, shortened: as §1
# [50] = molecular target: ScMyo3
# Procedure, shortened: as §1
# [51] = molecular target: ScMyo5
# Procedure, shortened: as §1
# [52] = molecular target: ScNbp2
# Procedure, shortened: as §1
# [53] = molecular target: ScPex13
# Procedure, shortened: as §1
# [54] = molecular target: ScRvs167
# Procedure, shortened: as §1
# [55] = molecular target: ScSho1
# Procedure, shortened: as §1
# [56] = molecular target: ScSla1-D1-D2
# Procedure, shortened: as §1
# [57] = molecular target: ScSla1-D3
# Procedure, shortened: as §1
# [58] = molecular target: SpAbp1-D1
# Procedure, shortened: as §1
# [59] = molecular target: SpBbc1
# Procedure, shortened: as §1
# [60] = molecular target: SpBzz1-D1
# Procedure, shortened: as §1
# [61] = molecular target: SpBzz1-D2
# Procedure, shortened: as §1
# [62] = molecular target: SpCyk3
# Procedure, shortened: as §1
# [63] = molecular target: SpHof1
# Procedure, shortened: as §1
# [64] = molecular target: SpHof1-2
# Procedure, shortened: as §1
# [65] = molecular target: SpHof1-3
# Procedure, shortened: as §1
# [66] = molecular target: SpHse1
# Procedure, shortened: as §1
# [67] = molecular target: SpLsb1
# Procedure, shortened: as §1
# [68] = molecular target: SpLsb4
# Procedure, shortened: as §1
# [69] = molecular target: SpMyo1
# Procedure, shortened: as §1
# [70] = molecular target: SpNbp2
# Procedure, shortened: as §1
# [71] = molecular target: SpPex13
# Procedure, shortened: as §1
# [72] = molecular target: SpRvs167
# Procedure, shortened: as §1
# [73] = molecular target: SpSla1-D1-D2
# Procedure, shortened: as §1
# [74] = molecular target: SpSla1-D3
# Procedure, shortened: as §1
binder,measurement,setting,value
VPKEPAPAPPPEPDM,SPOT peptide array binding signal intensity,[1],≤ 0
same,SPOT peptide array binding signal intensity,[2],0.5
same,SPOT peptide array binding signal intensity,[3],≤ 0
same,SPOT peptide array binding signal intensity,[4],≤ 0
same,SPOT peptide array binding signal intensity,[5],7
same,SPOT peptide array binding signal intensity,[6],≤ 0
same,SPOT peptide array binding signal intensity,[7],4.75
same,SPOT peptide array binding signal intensity,[8],3.88
same,SPOT peptide array binding signal intensity,[9],8
same,SPOT peptide array binding signal intensity,[10],≤ 0
same,SPOT peptide array binding signal intensity,[11],≤ 0
same,SPOT peptide array binding signal intensity,[12],520
same,SPOT peptide array binding signal intensity,[13],12
same,SPOT peptide array binding signal intensity,[14],0.167
same,SPOT peptide array binding signal intensity,[15],3.75
same,SPOT peptide array binding signal intensity,[16],≤ 0
same,SPOT peptide array binding signal intensity,[17],0.75
same,SPOT peptide array binding signal intensity,[18],≤ 0
same,SPOT peptide array binding signal intensity,[19],≤ 0
same,SPOT peptide array binding signal intensity,[20],≤ 0
same,SPOT peptide array binding signal intensity,[21],1.5
same,SPOT peptide array binding signal intensity,[22],42.8
same,SPOT peptide array binding signal intensity,[23],2.75
same,SPOT peptide array binding signal intensity,[24],≤ 0
same,SPOT peptide array binding signal intensity,[25],39
same,SPOT peptide array binding signal intensity,[26],≤ 0
same,SPOT peptide array binding signal intensity,[27],2.12
same,SPOT peptide array binding signal intensity,[28],≤ 0
same,SPOT peptide array binding signal intensity,[29],≤ 0
same,SPOT peptide array binding signal intensity,[30],180
same,SPOT peptide array binding signal intensity,[31],37
same,SPOT peptide array binding signal intensity,[32],≤ 0
same,SPOT peptide array binding signal intensity,[33],3.25
same,SPOT peptide array binding signal intensity,[34],3.5
same,SPOT peptide array binding signal intensity,[35],9
same,SPOT peptide array binding signal intensity,[36],≤ 0
same,SPOT peptide array binding signal intensity,[37],≤ 0
same,SPOT peptide array binding signal intensity,[38],≤ 0
same,SPOT peptide array binding signal intensity,[39],≤ 0
same,SPOT peptide array binding signal intensity,[40],≤ 0
same,SPOT peptide array binding signal intensity,[41],21
same,SPOT peptide array binding signal intensity,[42],≤ 0
same,SPOT peptide array binding signal intensity,[43],≤ 0
same,SPOT peptide array binding signal intensity,[44],≤ 0
same,SPOT peptide array binding signal intensity,[45],7.25
same,SPOT peptide array binding signal intensity,[46],≤ 0
same,SPOT peptide array binding signal intensity,[47],≤ 0
same,SPOT peptide array binding signal intensity,[48],≤ 0
same,SPOT peptide array binding signal intensity,[49],≤ 0
same,SPOT peptide array binding signal intensity,[50],1170
same,SPOT peptide array binding signal intensity,[51],779
same,SPOT peptide array binding signal intensity,[52],10.5
same,SPOT peptide array binding signal intensity,[53],≤ 0
same,SPOT peptide array binding signal intensity,[54],≤ 0
same,SPOT peptide array binding signal intensity,[55],≤ 0
same,SPOT peptide array binding signal intensity,[56],3.5
same,SPOT peptide array binding signal intensity,[57],6.5
same,SPOT peptide array binding signal intensity,[58],≤ 0
same,SPOT peptide array binding signal intensity,[59],1.12
same,SPOT peptide array binding signal intensity,[60],≤ 0
same,SPOT peptide array binding signal intensity,[61],0.25
same,SPOT peptide array binding signal intensity,[62],≤ 0
same,SPOT peptide array binding signal intensity,[63],≤ 0
same,SPOT peptide array binding signal intensity,[64],6.38
same,SPOT peptide array binding signal intensity,[65],20.2
same,SPOT peptide array binding signal intensity,[66],1.5
same,SPOT peptide array binding signal intensity,[67],≤ 0
same,SPOT peptide array binding signal intensity,[68],≤ 0
same,SPOT peptide array binding signal intensity,[69],670
same,SPOT peptide array binding signal intensity,[70],21
same,SPOT peptide array binding signal intensity,[71],≤ 0
same,SPOT peptide array binding signal intensity,[72],≤ 0
same,SPOT peptide array binding signal intensity,[73],8
same,SPOT peptide array binding signal intensity,[74],8.5
